Most compounds without a hit are left out; they make up all but 1% or so of the library.
Luc counter – Counterscreen for Luciferase (Kinase-Glo TM) Inhibition; Luciferin 4-monooxygenase (Photuris pensylvanica), Q27757; Kinase-Glo luciferase, ATP luminescence, 8 min; Potency, µM (top dose mostly 38.3 µM), inactives show at the highest dose activity change, negative = inhibition, usual class: inhibitors; 200,000 tested, 0.28% active; AID 1379, 2008; also: potency is read from the fitted curve at half-maximal effect; % is scaled to controls: 0 for no effect and ±100 for the full control effect; nearly all actives have a fitted effect of over 60% in size
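Substrate mix (final 50 mM imidazole pH 7.2, 50 mM KCl, 7 mM MgCl2, 10 uM ATP, 0.01% Tween 20, 0.05% BSA) plus pin-tool compound, then Kinase-Glo detection mix; 8 min ambient, luminescence read.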
miR-21 reporter – qHTS Assay for Modulators of miRNAs and/orActivators of miR-21; HeLa miR-21 FLuc reporter, luciferase, 48 h; Potency, µM (doses to about 38.3 µM), inactives show top-dose activity change, positive = activation, actives largely listed as activators; 340,000 tested, under 10 active; AID 2288, 2010;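 also: % of control where 0% means no effect; miR-21 action dims this reporter so a rising signal means less miR-21 action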
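Compounds were titrated across several concentrations (up to approximately 40 uM) and incubated 48 hours with HeLa miR-21-FLuc reporter cells (miR-21 target sequence downstream of FLuc, endogenous miR-21). Readout was firefly luciferase luminescence after lytic detection reagent.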
RXFP1 antag – qHTS Assay for Antagonists of the Relaxin Receptor RXFP1; HEK293-RXFP1, relaxin-stimulated cAMP HTRF, 30 min; stronger effect = lower value; activity change, negative = inhibition, % at 57.5 µM; 350,000 tested, 0.59% active;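 active = activity change of -60% or lower, but not beyond a set lower limit; inconclusive = change between -60% and -40%, or beyond the set limit; inactive = change above -40%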; also: % is scaled to controls: 0 for no effect and ±100 for the full control effect
Target sequence (Q9HBX9 whole entry, looked up): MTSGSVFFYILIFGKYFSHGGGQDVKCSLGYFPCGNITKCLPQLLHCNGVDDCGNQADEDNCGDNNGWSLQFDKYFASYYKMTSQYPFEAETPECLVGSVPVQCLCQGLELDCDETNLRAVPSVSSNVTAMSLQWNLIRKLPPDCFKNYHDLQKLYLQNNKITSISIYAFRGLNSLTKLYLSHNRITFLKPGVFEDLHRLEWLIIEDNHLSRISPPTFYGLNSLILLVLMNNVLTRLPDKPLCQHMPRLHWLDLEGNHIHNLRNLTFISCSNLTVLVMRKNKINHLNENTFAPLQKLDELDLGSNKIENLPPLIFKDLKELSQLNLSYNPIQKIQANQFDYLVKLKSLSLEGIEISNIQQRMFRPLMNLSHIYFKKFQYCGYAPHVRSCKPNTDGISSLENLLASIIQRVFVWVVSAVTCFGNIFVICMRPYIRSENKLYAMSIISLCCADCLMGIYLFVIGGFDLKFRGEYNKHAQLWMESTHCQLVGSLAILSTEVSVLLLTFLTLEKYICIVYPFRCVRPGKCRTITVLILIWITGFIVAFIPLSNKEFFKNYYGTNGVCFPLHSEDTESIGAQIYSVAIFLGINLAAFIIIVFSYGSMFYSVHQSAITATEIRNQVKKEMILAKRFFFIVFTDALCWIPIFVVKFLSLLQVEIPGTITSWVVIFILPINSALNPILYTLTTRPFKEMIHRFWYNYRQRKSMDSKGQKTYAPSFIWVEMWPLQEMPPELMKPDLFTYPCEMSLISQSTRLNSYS
gsp antag – qHTS for Antagonists of gsp, the Etiologic Mutation Responsible for Fibrous Dysplasia/McCune-Albright Syndrome: qHTS | gsp-mutant cells, cAMP HTRF, 30 min | Potency, µM (titrated, usually from 76.9 µM), inactives show at the highest dose activity change, negative = inhibition, usual class: inhibitors | 340,000 tested, 0.4% active; calls by dose curve; cell line not stated here;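 also: intracellular cAMP measured with PDE inhibitor Ro 20-1724 present during compound exposure; potency is read from the fitted curve at half-maximal effect; % is scaled to controls: 0 for no effect and ±100 for the full control effect; nearly all actives have a fitted effect of over 65% in size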
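Cells in G418 medium, seeded 16-24 h, 37C; buffer exchange to DPBS + 1 mM CaCl2, 0.5 mM MgCl2, 0.05% BSA; cpds in DMSO + […] (300 uM stock), 30 min 37C; HTRF cAMP detection.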
RXFP1 ag – qHTS Assay for Agonists of the Relaxin Receptor RXFP1; HEK293T-RXFP1 cAMP TR-FRET, 30 min; response scale: percent of porcine relaxin response, buffer zero; Potency, µM (top dose mostly 57.5 µM), for the others: at the top dose activation, actives largely listed as activators; 370,000 tested, 0.3% active; AID 2676, 2010; also: potency is read from the fitted curve at half-maximal effect; % is scaled to controls: 0 for no effect and ±100 for the full control effect; nearly all actives have a fitted effect of over 60% in size
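HEK293T cells stably expressing RXFP1 were pretreated with the PDE4 inhibitor Ro 20174, exposed to compounds for 30 min at 37C, lysed, and cAMP was read by TR-FRET. Data normalized to buffer (basal) and 29 nM porcine relaxin (100%).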
gsp ag – qHTS for Agonist of gsp, the Etiologic Mutation Responsible for Fibrous Dysplasia/McCune-Albright Syndrome: qHTS; gsp mutant cells, cAMP HTRF, 30 min; Potency, µM (doses to about 76.9 µM), without a hit: at the top dose activation (cAMP increase), actives largely listed as activators; 340,000 tested, 0.13% active; AID 624287, 2012; active = well fitted activation curve with a large enough effect; inconclusive = small, poorly fitted or top-dose-only effect, or another doubt; inactive = no such curve, though single readings can be large or run the other way; cell line not stated here;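 also: phosphodiesterase inhibitor Ro 20-1724 added with compounds to block cAMP breakdown; potency is read from the fitted curve at half-maximal effect; nearly all actives have a fitted effect of over 60% in size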
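Cells in DMEM/10% FBS with G418 were pretreated with compounds in DMSO plus […] (300 uM stock) for 30 min at 37C. cAMP was measured by HTRF (cAMP-d2 plus anti-cAMP antibody-K) after 30 min at room temperature.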
Numbers without * were called inactive; [ ] = remark or other dose. Unless noted, calls follow the shape of the dose curve; as a rule, active = well fitted curve in the direction sought with a large enough effect; inconclusive = small, poorly fitted or top-dose-only effect, or another doubt; inactive = no such curve, though single readings can be large; an effect the other way counts as inactive or inconclusive.

Results for Cc1ccc(NC(=O)c2sc3nc(N4CCOCC4)c4c(c3c2N)CCCC4)cc1 ?
RXFP1 antag: 2.6; gsp ag: inconclusive

How did CCNC(=S)Nc1ccc(N2CCCCC2)cc1 do in these assays?
Luc counter: -0.6%; miR-21 reporter: -37.0%; RXFP1 antag: -7.7; gsp antag: 9.3%; RXFP1 ag: -1.7%; gsp ag: -5.0%[15.4 µM]

How did COc1cc(S(=O)(=O)n2cnc(C)c2)ccc1Br do in these assays?
Luc counter: -0.5%; miR-21 reporter: 2.5%; RXFP1 antag: 8.8; gsp antag: 16.7%; RXFP1 ag: 1.2%; gsp ag: inconclusive

Results for CCn1c(COc2cccc(C)c2)nnc1SCC(=O)Nc1cccc(C(=O)OC)c1 ?
Luc counter: -1.1%; miR-21 reporter: -20.9%; RXFP1 antag: -5.1; gsp antag: 28.2µM*; RXFP1 ag: 0.7%; gsp ag: -2.3%

Results for CN(CC(=O)Nc1ccccc1Cl)C(=O)COC(=O)Cc1c(F)cccc1Cl ?
miR-21 reporter: 2.3%; RXFP1 antag: -6.8; gsp antag: 6.8%; RXFP1 ag: 12.6µM*; gsp ag: 10.2%

What do the screens show for `COc1ccc([N+](=O)[O-])cc1N(CC(O)CN1CCCC1)S(=O)(=O)c1ccc(C)cc1` (stereo not drawn)?
miR-21 reporter: -2.4%; RXFP1 antag: -65.8*; gsp antag: 4.5%; RXFP1 ag: -0.7%; gsp ag: inconclusive

What do the screens show for `O=c1cc(-c2ccccc2)nc2nc(SCc3ccccc3)[nH]n12`?
Luc counter: -4.6%; miR-21 reporter: -1.5%; RXFP1 antag: -3.3; gsp antag: 25.1µM*; RXFP1 ag: 0.7%; gsp ag: -16.9%

What do the screens show for `Cc1cc2c(cc3c(SCc4ccc(Cl)cc4)nnc(C)n32)o1`?
miR-21 reporter: -15.3%; RXFP1 antag: -0.7; RXFP1 ag: 14.1µM*

What do the screens show for `Cn1cc(C(=O)[C@@H]2CCc3nc[nH]c3C2)c2ccccc21`?
RXFP1 antag: 6.0

Results for CC1(C)CC(=O)C2=C(C1)NC1=C(C(=O)c3ccccc31)C2c1cc([N+](=O)[O-])ccc1O (stereo not drawn) ?
miR-21 reporter: 7.4%; RXFP1 antag: 23.0; gsp antag: -11.6%; RXFP1 ag: inconclusive; gsp ag: 14.1µM*

What do the screens show for `Cc1ccccc1CS(=O)(=O)Cc1ccc(C(=O)NCCc2ccc(Cl)cc2)o1`?
miR-21 reporter: inconclusive; RXFP1 antag: -96.2*; RXFP1 ag: 5.9%

How did Cc1cc(C)c(Cn2c(C)c(CNCCCc3ccccc3)c(C(=O)O)c2C)c(C)c1 do in these assays?
miR-21 reporter: -7.4%; RXFP1 antag: -36.4; RXFP1 ag: -0.5%

How did CC(=O)NC(=S)Nc1sc2c(c1C#N)CCCCC2 do in these assays?
miR-21 reporter: -55.1%; RXFP1 antag: -5.5; gsp antag: inconclusive; RXFP1 ag: 2.6%; gsp ag: 14.5%[15.4 µM]

How did CCn1c(Cl)c(C=O)s/c1=N\S(=O)(=O)c1ccccc1 do in these assays?
miR-21 reporter: inconclusive; RXFP1 antag: -86.5*; gsp antag: -26.1%; RXFP1 ag: 4.3%; gsp ag: inconclusive

How did COc1ccccc1/C=C/C(=O)c1c2c(c(C)[nH]c1=O)CCCC2 do in these assays?
Luc counter: 0.9%; miR-21 reporter: 10.0%; RXFP1 antag: 1.3; gsp antag: 50.1µM*; RXFP1 ag: -1.0%; gsp ag: 24.7%

How did Cc1ccccc1-c1n[nH]c(=S)o1 do in these assays?
Luc counter: 8.9%; miR-21 reporter: -6.5%; RXFP1 antag: 8.8; gsp antag: 40.1%; RXFP1 ag: 15.8µM*; gsp ag: inconclusive

Results for COc1ccc(CC(=O)Nc2nc(-c3ccc(OC)c(OC)c3)cs2)cc1OC ?
miR-21 reporter: 30.0%; RXFP1 antag: -26.8; gsp antag: 28.2µM*; RXFP1 ag: 1.3%; gsp ag: 4.4%[15.4 µM]

How did CC(C)Cn1c(=O)c2sccc2n2c(CCCC(=O)N3CCN(c4ccc(F)cc4)CC3)nnc12 do in these assays?
miR-21 reporter: -6.9%; RXFP1 antag: -6.7; RXFP1 ag: 4.6%

How did O=[N+]([O-])c1c(Nc2ccccc2O)ccc2nonc12 do in these assays?
Luc counter: -3.1%; miR-21 reporter: -13.5%; RXFP1 antag: -31.3; gsp antag: -17.4%; RXFP1 ag: 4.0%; gsp ag: 1.4%[15.4 µM]

How did Cc1ccc(Cl)cc1N1CCN(C(=O)c2ccc(C)c(-n3c(C)nc4cccnc43)c2)CC1 do in these assays?
miR-21 reporter: inconclusive; RXFP1 antag: -64.3*; RXFP1 ag: -0.7%

How did CCN(C(=O)c1nn(C)c2c1CSc1ccccc1-2)c1cccc(C)c1 do in these assays?
miR-21 reporter: 7.2%; RXFP1 antag: -25.4; RXFP1 ag: 0.9%

What do the screens show for `COc1ccc(Oc2ncc3ncc(=O)n(Cc4cccc(OC)c4)c3n2)cc1`?
Luc counter: -0.5%

How did O=C(O)CSc1ncnc2c1oc1ccccc12 do in these assays?
miR-21 reporter: -2.6%; RXFP1 antag: 11.9; gsp antag: 1.8%; RXFP1 ag: inconclusive; gsp ag: 1.7%

What do the screens show for `CCCC(=O)Nc1ncnc2c1ncn2[C@@H]1O[C@@H]2COP(=O)(O)O[C@H]2[C@H]1OC(=O)CCC`?
Luc counter: 0.8%; miR-21 reporter: -47.3%; gsp antag: 38.7%; RXFP1 ag: 0.159µM*

How did CN(Cc1ccc(-n2cccn2)cc1)C(=O)c1cnn2c1NC(c1ccco1)CC2C(F)(F)F (stereo not drawn) do in these assays?
Luc counter: 5.6%; miR-21 reporter: inconclusive; gsp antag: 31.6µM*; RXFP1 ag: 2.6%; gsp ag: -0.5%

What do the screens show for `O=C1/C(=C/c2ccccn2)SC(=S)N1Nc1ncc(C(F)(F)F)cc1Cl`?
RXFP1 antag: -71.8*; gsp antag: inconclusive; gsp ag: -7.0%

Results for COc1cc(OC)cc(C(=O)NCCN2C(=O)S/C(=C\c3cccs3)C2=O)c1 ?
Luc counter: -2.8%; miR-21 reporter: 16.7%; RXFP1 antag: -0.4; gsp antag: 28.2µM*; RXFP1 ag: -3.4%; gsp ag: -65.2%

What do the screens show for `c1ccc2nc(-c3nc4ccccc4[nH]3)ccc2c1`?
Luc counter: 8.91µM*; miR-21 reporter: 15.2%; RXFP1 antag: 5.7; gsp antag: -6.4%; RXFP1 ag: 0.0%; gsp ag: 3.3%

What do the screens show for `O=C(Cc1ccccc1F)Nc1nc(-c2ccc(F)cc2)cs1`?
miR-21 reporter: 3.8%; RXFP1 antag: -93.0*; gsp antag: -16.0%; RXFP1 ag: -0.6%; gsp ag: -5.0%

Assay outcomes (PubChem BioAssay)
